In PubChem BioAssay (Tox21):
Several values for one entry are separate records, joined by “and”; a condition that tells them apart may be missing. Identical values can stand only once. Inconclusive results are not listed. A call without a number means that no potency is given here. Some compounds were tested as several samples or in several runs, with calls that do not always agree. Activity calls are given as the source filed them. Calls follow the shape of the dose curve; as a rule, active = well fitted cell-killing curve with a large enough effect in the repeat runs; inconclusive = weak or mixed curves, or effect the other way; inactive = no such curve, though single readings can be large or run the other way.

Assay: qHTS assay to identify small molecule agonists of the vitamin D receptor (VDR) signaling pathway - cell viability counter screen (AID 743224); also: nearly all actives have a fitted effect of over 50% in size
Settings: VDR-bla HEK293T viability, CellTiter-Glo luminescence, 16 h; series mostly up to 62.6 µM
Description: U.S. Tox21 Program National Center for Advancing Translational Sciences [NCATS] NIH Chemical Genomics Center [NCGC] U.S. Environmental Protection Agency [EPA] National Institutes of Environmental Health Sciences [NIEHS] National Toxicology Program [NTP] U.S. Food and Drug Administration [FDA] Tox21 Assay Overview: The vitamin D receptor (VDR), a member of nuclear hormone receptor superfamily, plays a critical role in calcium homeostasis and bone metabolism. It is also involved in cell differentiation and growth, and thrombogenicity. […] The cytotoxicity of the Tox21 compound library against the VDR-bla cell line was tested in parallel by measuring the cell viability using CellTiter-Glo assay (Promega, Madison, WI) in the same wells.
Tox21 Assay Protocol Summary: VDR-bla cells were dispensed at 2,000 cells/6 uL/well into black wall/clear-bottom 1536-well plates using a Multidrop Combi (Thermo Fisher Scientific, Waltham, MA) dispenser. After the assay plates were incubated at a 37C and 5% CO2 for 4 h, 23 nL of compounds dissolved in DMSO, positive controls or DMSO only was transferred to the assay plate by a Pintool station (Kalypsys, San Diego, CA). The plates were incubated at 37C and 5% CO2 for 16 h. After 1 uL of LiveBLAzerTM B/G FRET substrate was added using a Bioraptr Flying Reagent Dispenser (FRD) workstation (Beckman Coulter, Indianapolis, IN, USA), the plates were incubated at room temperature for 2 h, and fluorescence intensity was measured by an Envision plate reader (PerkinElmer, Shelton, CT). For cell viability readout that measures cytotoxicity, 3 ul/well of CellTiter-Glo reagent was added into the assay plates using a FRD. After 30 min incubation at room temperature, the luminescence intensity in the plates was measured using a ViewLux (PerkinElmer) plate reader.
Potency is read from the fitted curve at half-maximal effect.

Compound | Potency
O=[N+]([O-])O | inactive
C[C@]12CCC(=O)C=C1CC[C@@H]1[C@@H]2CC[C@]2(C)C(=O)CC[C@@H]12 | inactive
CCNc1nc(Cl)nc(NCC)n1 | inactive
N#CS | inactive
CCOP(=S)(OCC)Oc1ccc2c(C)c(Cl)c(=O)oc2c1 | inactive
CCCCCCCCCCCC(=O)O | inactive
Nc1ccccc1 | inactive
CCCC[n+]1ccccc1C | inactive
O=[N+]([O-])c1ccccc1O | inactive
CCn1cc[n+](C)c1C | inactive
COP(=O)(OC)OC=C(Cl)Cl | inactive
Oc1ccccc1-c1ccccc1 | inactive
O=C(O)c1nc(Cl)ccc1Cl | inactive
CCCCCCCCCCCCOS(=O)(=O)O | inactive
CCCC[n+]1ccccc1 | inactive
CCCC[N+]1(C)CCCCC1 | inactive
COP(=O)(OC)C(O)C(Cl)(Cl)Cl (stereo not given) | inactive
C1CCC(NC2CCCCC2)CC1 | inactive
CC[N+]1(C)CCCC1 | inactive
C[N+](C)(C)Cc1ccccc1 | inactive

Compound | Potency
O=P1(N(CCCl)CCCl)NCCCO1 (stereo not given) | inactive
Nc1ccc(-c2ccc(N)c(Cl)c2)cc1Cl | inactive
CC(Cl)(Cl)C(=O)O | inactive
Cc1cc(Cl)ccc1OCC(=O)O | inactive
Cc1cc(Cl)ccc1N | inactive
CCCCCCn1cc[n+](C)c1 | inactive
CCCCn1cc[n+](C)c1C | inactive
CCCC[N+]1(C)CCCC1 | inactive
CCCC[n+]1ccc(C)cc1 | inactive and 43.4 µM (active)
CCCn1cc[n+](C)c1 | inactive
CCCCn1cc[n+](C)c1 | inactive
O=C(O)COc1ccc(Cl)cc1Cl | inactive
CCCCCCCCCCCCCC[P+](CCCCCC)(CCCCCC)CCCCCC | 9.82 µM (active) and 5.54 µM (active)
Nc1ccc(-c2ccc(N)cc2)cc1 | inactive
CC[n+]1ccccc1 | inactive
CCCCCC[n+]1ccccc1 | 39.3 µM (active) and 49.3 µM (active) and inactive
C=CCOC(Cn1ccnc1)c1ccc(Cl)cc1Cl (stereo not given) | 54.9 µM (active) and inactive
COc1ccccc1N | inactive
OCCOc1ccccc1 | inactive
CN(C)[C@@H]1C(=O)C(C(N)=O)=C(O)[C@@]2(O)C(=O)C3=C(O)c4c(O)cccc4[C@@](C)(O)[C@H]3[C@H](O)[C@@H]12 | inactive
